# Reference: article PMC12864922, “TDP-43 directly inhibits mRNA accumulation in neurites through modulation of mRNA stability”
# Whole data set: some 9,900 sequences, median “r (bound/input frequency ratio)” near 0.7, cut for the highest 2% near 6.5. The list comes from a sample in which the highest values are over-represented; it also holds similar and randomly drawn sequences.
# B1: ENSMUSG00000022095.37|Fam160b2|125:129 (ssRNA)
# RNA: GGGAGUUCUACAGUCCGACGAUCGCUUCGAUAUCCGCAUGCUAACCUCACCUGUUGACCCCACGAGCUGAGGUUUCAAGGAGGUGCUGGCUCCUAAGGCAGUGGUAUUCUUGGAGCCUUUUAGAGGAGCUAGAGGAUGGCCAGUGAGCGCCUAGAUGCUGCCCUGCAACACAUGCGUGACUAUCUCUGCUAUAUUGUGACCAGGGCCACAACAUGAGACAACUCCAGGGGCCAGGGAGAUGAACUGCUGUCUUUGAGGCUGGCUAAAAAAACAAUCCAGUCCAGAGAGAUGGGGAGGGGGGGACUCUUGCGGUCGCACUAGUGUGGAAUUCUCGGGUGUCAAGG
# B2: ENSMUSG00000032194.151|Kank2|256:260 (ssRNA)
# RNA: GGGAGUUCUACAGUCCGACGAUCGCUUCGAUAUCCGCAUGCUAACUUCUAGAAAUACUUUCAGACCUACAGACAAAAAAGAAAAAAGGCCAUUCCGGAGUGACUCCCAGCAUCACAGCCCAGAACCUCCUCCUCAAAGGAGAGUAAACAGAGACUGUGAUACUGACCAAGUACAGGCGCUCGCUAUGAAGCCCAUAUGUUCCUGAUUAAGAGCUGGCUGGCCUCAGAGCACUCCCAGAACUAGCUUAAAGUGACAGGCUUUGCUGAAAUCCAAAGGGACAAAAGAGUAGUUUUAUGUUACACACUCUUGCGGUCGCACUAGUGUGGAAUUCUCGGGUGUCAAGG
# B3: ENSMUSG00000029028.13|Lrrc47|42:46;48:52;64:69;71:75;77:81;93:98;100:104;106:110;127:131;143:148;150:154;166:170;173:177;179:183;195:200;202:206;223:227;229:233 … (ssRNA)
# RNA: GGGAGUUCUACAGUCCGACGAUCGCUUCGAUAUCCGCAUGCUACCCUCCCCACGUGACUGUGGUCCGCUGACAGGCUCCUGUAGCACACGCACACCUGUAGGUGUCACACACGCACACGCACACCUGUAGGUGUCACACACGCACACGCACACCUAUAGGUAUCUGUGGCACACCUGUAGGUGUCACACACGCACACCUGUAGGUGUCACACAAGCACACGCACACCUGUAGGUGUCACACACGCACACCUAGGUGUCUGUAUAGCACACGCACACCUGUAGAUGUCACACAAGCAUACGGUGCUCUUGCGGUCGCACUAGUGUGGAAUUCUCGGGUGUCAAGG
# B4: ENSMUSG00000029028.12|Lrrc47 (ssRNA)
# RNA: GGGAGUUCUACAGUCCGACGAUCGCUUCGAUAUCCGCAUGCUACACCCUCCCUCCCCACGUGACUGUGGUCCGCUGACAGGCUCCUGUAGGUGUGGGUGUGCUGUAGGUGUCUGUGUGGGUGUGGGUGUGCUGUAGGUGUCUGUGUGGGUGUGGGUGUGCUAUAGGUAUCUGUGGGUGUGCUGUAGGUGUCUGUGUGGGUGUGCUGUAGGUGUCUGUGUAGGUGUGGGUGUGCUGUAGGUGUCUGUGUGGGUGUGCUAGGUGUCUGUAUAGGUGUGGGUGUGCUGUAGAUGUCUGUGUAGGUACUCUUGCGGUCGCACUAGUGUGGAAUUCUCGGGUGUCAAGG
# B5: ENSMUSG00000029028.11|Lrrc47|54:58;60:64;76:81;83:87;89:93;105:110;112:116;118:122;139:143;155:160;162:166;178:182;185:189;191:195;207:212;214:218;235:239;241:2 … (ssRNA)
# RNA: GGGAGUUCUACAGUCCGACGAUCGCUUCGAUAUCCGCAUGCUACCUGAUCACCCUCCCUCCCCACGUGACUGUGGUCCGCUGACAGGCUCCUGUAGCACACGCACACCUGUAGGUGUCACACACGCACACGCACACCUGUAGGUGUCACACACGCACACGCACACCUAUAGGUAUCUGUGGCACACCUGUAGGUGUCACACACGCACACCUGUAGGUGUCACACAAGCACACGCACACCUGUAGGUGUCACACACGCACACCUAGGUGUCUGUAUAGCACACGCACACCUGUAGAUGUCUGUGCUCUUGCGGUCGCACUAGUGUGGAAUUCUCGGGUGUCAAGG
# B6: ENSMUSG00000029028.11|Lrrc47 (ssRNA)
# RNA: GGGAGUUCUACAGUCCGACGAUCGCUUCGAUAUCCGCAUGCUACCUGAUCACCCUCCCUCCCCACGUGACUGUGGUCCGCUGACAGGCUCCUGUAGGUGUGGGUGUGCUGUAGGUGUCUGUGUGGGUGUGGGUGUGCUGUAGGUGUCUGUGUGGGUGUGGGUGUGCUAUAGGUAUCUGUGGGUGUGCUGUAGGUGUCUGUGUGGGUGUGCUGUAGGUGUCUGUGUAGGUGUGGGUGUGCUGUAGGUGUCUGUGUGGGUGUGCUAGGUGUCUGUAUAGGUGUGGGUGUGCUGUAGAUGUCUGUGCUCUUGCGGUCGCACUAGUGUGGAAUUCUCGGGUGUCAAGG
# B7: ENSMUSG00000029028.13|Lrrc47 (ssRNA)
# RNA: GGGAGUUCUACAGUCCGACGAUCGCUUCGAUAUCCGCAUGCUACCCUCCCCACGUGACUGUGGUCCGCUGACAGGCUCCUGUAGGUGUGGGUGUGCUGUAGGUGUCUGUGUGGGUGUGGGUGUGCUGUAGGUGUCUGUGUGGGUGUGGGUGUGCUAUAGGUAUCUGUGGGUGUGCUGUAGGUGUCUGUGUGGGUGUGCUGUAGGUGUCUGUGUAGGUGUGGGUGUGCUGUAGGUGUCUGUGUGGGUGUGCUAGGUGUCUGUAUAGGUGUGGGUGUGCUGUAGAUGUCUGUGUAGGUAUGGGUGCUCUUGCGGUCGCACUAGUGUGGAAUUCUCGGGUGUCAAGG
# B8: ENSMUSG00000029028.12|Lrrc47|48:52;54:58;70:75;77:81;83:87;99:104;106:110;112:116;133:137;149:154;156:160;172:176;179:183;185:189;201:206;208:212;229:233;235:23 … (ssRNA)
# RNA: GGGAGUUCUACAGUCCGACGAUCGCUUCGAUAUCCGCAUGCUACACCCUCCCUCCCCACGUGACUGUGGUCCGCUGACAGGCUCCUGUAGCACACGCACACCUGUAGGUGUCACACACGCACACGCACACCUGUAGGUGUCACACACGCACACGCACACCUAUAGGUAUCUGUGGCACACCUGUAGGUGUCACACACGCACACCUGUAGGUGUCACACAAGCACACGCACACCUGUAGGUGUCACACACGCACACCUAGGUGUCUGUAUAGCACACGCACACCUGUAGAUGUCACACAAGGUACUCUUGCGGUCGCACUAGUGUGGAAUUCUCGGGUGUCAAGG
# B9: ENSMUSG00000034801.232|Sos2|152:160 (ssRNA)
# RNA: GGGAGUUCUACAGUCCGACGAUCGCUUCGAUAUCCGCAUGCUAUAACUGUCUUUAAUCUCGUGUUAACUGAAAUUUUUGAAAAGUUUUUCCAGAUUAGUAAUAUUUAAACAGAAAAUACUUUAAAAAGCUUUAUUAAAUUUUUUAAUCAGGAUAAAGCUUUGCCAUUUGGAUACUAUCAUUCAAAGUGAUCAAGCAUACAUACUUAUGCUGAUAGUGCAGUAGCAGCCAUUGUAAAGUAGCCAAAAGCCACGUUGUUUAUCUACUGGUCUGUGGCCUUUUACUGUGCUUUGUAUCAGAGUUCUCUCUUGCGGUCGCACUAGUGUGGAAUUCUCGGGUGUCAAGG
# B10: ENSMUSG00000031028.95|Tub (ssRNA)
# RNA: GGGAGUUCUACAGUCCGACGAUCGCUUCGAUAUCCGCAUGCUAGGUGGUCAGCAGAAAGCACUCCCACUUCAAAAGGGCCCAUUAGGCCCAAAGGGGGUUAGGAGUGGUAGGGAUAGGUGCGUGGCAGGUCCCUGCUAGGAUUGCAGGGGCCUGGCCAUGUGUAUUAGCUGGAGGCUUAGAAUGCUAGCUCAUUUGUUGCUACAGAUUUGCCCAGUGCUUGCACACGUAAGAACCCAGCUCUCAAGGCCAAAUAUCUGAGUGGAUGGGGAUGAUAGGAGUCAUCCAGUAGACUCCCUACAUCACUCUUGCGGUCGCACUAGUGUGGAAUUCUCGGGUGUCAAGG
# Target: TDP-43 (Homo sapiens, UniProt Q13148 1-414)
# Assay: RNA Bind-n-Seq with designed 260-mer pool; 25 mM Tris-HCl, 150 mM KCl, 3 mM MgCl2, BSA (printed 500 mg/mL), 20 units/mL SUPERase IN; pH not stated; 500 nM RNA pool, 1 h, 4 C; TDP-43 5, 50, 500 nM; high values mean tight binding
# Conditions: protein: recombinant; tags: SBP (GST cleaved off with PreScission; pGEX-GST-SBP)
# Summary of the method: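 Binding (R) is the ratio of each oligo's mapped-read-normalized abundance in the bound fraction to its abundance in the input. To obtain it, SBP-tagged recombinant TDP-43 (5, 50 or 500 nM) on streptavidin beads was incubated with 500 nM of an in vitro-transcribed 260-nt 3′ UTR oligo pool for 1 h at 4 °C in 25 mM Tris-HCl, 150 mM KCl, 3 mM MgCl2, BSA and SUPERase IN. The RNA retained after washing was released with biotin, then reverse transcribed, amplified by PCR and sequenced.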
# Chain of TDP-43 (Q13148 whole entry): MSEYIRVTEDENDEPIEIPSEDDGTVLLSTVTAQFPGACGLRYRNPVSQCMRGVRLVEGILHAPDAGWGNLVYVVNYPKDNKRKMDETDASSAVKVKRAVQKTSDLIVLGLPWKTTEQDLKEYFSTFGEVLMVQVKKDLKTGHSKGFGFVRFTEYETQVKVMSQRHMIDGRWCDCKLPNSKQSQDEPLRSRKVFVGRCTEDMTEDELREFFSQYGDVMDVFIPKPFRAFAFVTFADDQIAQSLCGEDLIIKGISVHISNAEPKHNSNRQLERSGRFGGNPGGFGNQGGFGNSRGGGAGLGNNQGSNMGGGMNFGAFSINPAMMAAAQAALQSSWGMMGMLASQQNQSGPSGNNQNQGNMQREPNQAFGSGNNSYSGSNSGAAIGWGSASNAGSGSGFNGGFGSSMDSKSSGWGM
row,Binder,binding signal
1,B1,1.26 R (bound/input frequency ratio)
2,B2,0.163 R (bound/input frequency ratio)
3,B3,1.01 R (bound/input frequency ratio)
4,B4,5.27 R (bound/input frequency ratio)
5,B5,1.45 R (bound/input frequency ratio)
6,B6,7.32 R (bound/input frequency ratio)
7,B7,7.14 R (bound/input frequency ratio)
8,B8,1.21 R (bound/input frequency ratio)
9,B9,0.0144 R (bound/input frequency ratio)
10,B10,1.54 R (bound/input frequency ratio)
